{"source": "the supplement of paper PMC4709259", "note": "Where a name gives a salt, the structure may show the parent alone. ± gives the standard deviation.", "data": [{"system": "Jurkat", "assay": "mean cell size (FSC-A) relative to DMSO control (fraction of control); higher = larger cells", "conditions": "48 h", "procedure,_shortened": "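Jurkat cells seeded at 600 cells/µl were incubated 1 h, then exposed for 48h to the Enzo Screen-Well FDA Approved Drug Library v2.0 at 25µM in 0.9% (v/v) final DMSO. Drugs that cut counts below 20% of controls were diluted 10-fold and retested, down to 25nM. Cell count and mean cell size (forward scatter area) were read on an Accuri C6 flow cytometer, relative to solvent-only controls. Plates held 6-12 controls; values are means of 3 biological replicates.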", "values": [{"smiles": "CN(C)CCC(c1ccc(Br)cc1)c1ccccn1", "note": "(stereo unspecified) [Brompheniramine Maleate] (concentration: 25 µM)", "mean cell size": "0.946 ± 0.034"}, {"smiles": "CC1(C)S[C@@H]2[C@H](NC(=O)Cc3ccccc3)C(=O)N2[C@H]1C(=O)O", "note": "[Penicillin G Potassium (Benzylpenicillin)] (concentration: 25 µM)", "mean cell size": "0.948 ± 0.019"}, {"smiles": "C[C@@H]1C[C@H]2[C@@H]3CCC4=CC(=O)C=C[C@]4(C)[C@@]3(Cl)[C@@H](O)C[C@]2(C)[C@@]1(OC(=O)c1ccco1)C(=O)CCl", "note": "[Mometasone Furoate] (concentration: 25 µM)", "mean cell size": "0.915 ± 0.037"}, {"smiles": "COc1cc2nc(N3CCN(C(=O)C4COc5ccccc5O4)CC3)nc(N)c2cc1OC", "note": "(stereo unspecified) [Doxazosin Mesylate] (concentration: 2.5 µM)", "mean cell size": "1.01 ± 0.011"}, {"smiles": "NS(=O)(=O)c1cc2c(cc1C(F)(F)F)NCNS2(=O)=O", "note": "[Hydroflumethiazide] (concentration: 25 µM)", "mean cell size": "0.944 ± 0.048"}, {"smiles": "C=CC[N+]1([C@H]2C[C@H]3[C@@H]4CC[C@H]5C[C@H](O)[C@@H](N6CCOCC6)C[C@]5(C)[C@H]4CC[C@]3(C)[C@H]2OC(C)=O)CCCC1", "note": "[Rocuronium Bromide] (concentration: 25 µM)", "mean cell size": "0.952 ± 0.043"}, {"smiles": "Nc1nc(N)c2nc(-c3ccccc3)c(N)nc2n1", "note": "[Triamterene] (concentration: 25 µM)", "mean cell size": "1.21 ± 0.038"}, {"smiles": "Cc1cccc(Nc2ccncc2S(=O)(=O)NC(=O)NC(C)C)c1", "note": "[Torsemide] (concentration: 25 µM)", "mean cell size": "1.01 ± 0.052"}, {"smiles": "CCCCN1C[C@H](O)[C@@H](O)[C@H](O)[C@H]1CO", "note": "[Miglustat (N-Butyldeoxynojirimycin·HCl)] (concentration: 25 µM)", "mean cell size": "0.9757 ± 0.0093"}, {"smiles": "NC[C@@H]1O[C@H](O[C@H]2[C@@H](O)[C@H](O[C@@H]3[C@@H](O)[C@H](N)C[C@H](N)[C@H]3O[C@H]3O[C@H](CO)[C@@H](O)[C@H](O)[C@H]3N)O[C@@H]2CO)[C@H](N)[C@@H](O)[C@@H]1O", "note": "[Paromomycin Sulfate] (concentration: 25 µM)", "mean cell size": "0.949 ± 0.012"}, {"smiles": "CC(COc1ccccc1)N(CCCl)Cc1ccccc1", "note": "(stereo unspecified) [Phenoxybenzamine·HCl] (concentration: 25 µM)", "mean cell size": "0.965 ± 0.021"}, {"smiles": "N=C(N)NCCCC[C@@H]1NC(=O)CCSSC[C@@H](C(N)=O)NC(=O)[C@@H]2CCCN2C(=O)[C@H](Cc2c[nH]c3ccccc23)NC(=O)[C@H](CC(=O)O)NC(=O)CNC1=O", "note": "[Eptifibatide] (concentration: 25 µM)", "mean cell size": "0.988 ± 0.031"}, {"smiles": "CC(=O)OCC(CCn1cnc2cnc(N)nc21)COC(C)=O", "note": "[Famciclovir] (concentration: 25 µM)", "mean cell size": "0.925 ± 0.053"}, {"smiles": "Clc1ccccc1CN1CCc2sccc2C1", "note": "[Ticlopidine·HCl] (concentration: 25 µM)", "mean cell size": "0.922 ± 0.011"}, {"smiles": "CCCC1O[C@@H]2C[C@H]3[C@@H]4CCC5=CC(=O)C=C[C@]5(C)[C@H]4[C@@H](O)C[C@]3(C)[C@]2(C(=O)CO)O1", "note": "(stereo partly specified) [Budesonide] (concentration: 25 µM)", "mean cell size": "0.945 ± 0.037"}, {"smiles": "CC[C@H]1OC(=O)[C@H](C)[C@@H](O[C@H]2C[C@@](C)(OC)[C@@H](O)[C@H](C)O2)[C@H](C)[C@@H](O[C@@H]2O[C@H](C)C[C@H](N(C)C)[C@H]2O)[C@](C)(O)C[C@@H](C)CN(C)[C@H](C)[C@@H](O)[C@]1(C)O", "note": "[Azithromycin] (concentration: 25 µM)", "mean cell size": "0.948 ± 0.027"}, {"smiles": "COc1cc2nc(N(C)CCCNC(=O)C3CCCO3)nc(N)c2cc1OC", "note": "(stereo unspecified) [Alfuzosin] (concentration: 25 µM)", "mean cell size": "0.952 ± 0.029"}, {"smiles": "CN[C@H]1CC[C@@H](c2ccc(Cl)c(Cl)c2)c2ccccc21", "note": "[Sertraline·HCl] (concentration: 2.5 µM)", "mean cell size": "1.008 ± 0.0063"}, {"smiles": "CCCNC(C)C(=O)Nc1c(C)csc1C(=O)OC", "note": "(stereo unspecified) [Articaine·HCl] (concentration: 25 µM)", "mean cell size": "0.96 ± 0.028"}, {"smiles": "C[C@H]1O[C@@H](O[C@H]2[C@@H](O)C[C@H](O[C@H]3[C@@H](O)C[C@H](O[C@H]4CC[C@@]5(C)[C@H](CC[C@@H]6[C@@H]5C[C@@H](O)[C@]5(C)[C@@H](C7=CC(=O)OC7)CC[C@]65O)C4)O[C@@H]3C)O[C@@H]2C)C[C@H](O)[C@@H]1O", "note": "[Digoxin] (concentration: 25 nM)", "mean cell size": "0.91 ± 0.065"}, {"smiles": "Clc1ccc(CSC(Cn2ccnc2)c2ccc(Cl)cc2Cl)cc1", "note": "(stereo unspecified) [Sulconazole Nitrate] (concentration: 25 µM)", "mean cell size": "0.953 ± 0.023"}]}]}
